Laboratory results taken from PubChem BioAssay (NCATS).
Results filed as inconclusive are left out. Active and inactive are the calls of the source. Calls follow the shape of the dose curve; as a rule, active = well fitted curve in the direction sought with a large enough effect; inconclusive = small, poorly fitted or top-dose-only effect, or another doubt; inactive = no such curve, though single readings can be large; an effect the other way counts as inactive or inconclusive.

What was measured:
[1] = qHTS of pediatric cancer cell lines to identify multiple opportunities for drug repurposing: Primary screen for TC32 cells (AID 1347089); also: nearly all actives have a fitted effect of over 60% in size; also: potency is read from the fitted curve at half-maximal effect; as to activity change, negative = cytotoxic: % is scaled to controls: 0 for no effect and ±100 for the full control effect
Procedure, shortened: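 TC32 cells, 500-1,000/well in growth medium, compound-treated 48 h at 37 °C; viability from CellTiter-Glo luminescence. Primary screen: MIPE 11-point (0.78 nM–46 µM final), NPC 8-point (0.59 nM–46 µM final); confirmatory at 11-point dilutions.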

[2] = qHTS of pediatric cancer cell lines to identify multiple opportunities for drug repurposing: Primary screen for DAOY cells (AID 1347090); also: nearly all actives have a fitted effect of over 55% in size; also: potency is read from the fitted curve at half-maximal effect;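 as to activity change, negative = cytotoxic: series mostly up to about 46 µM; plate controls were DMSO for no effect and bortezomib for full effect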
Procedure, shortened: (§1)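 Eight- or eleven-point concentration series, 48 h treatment at 37 degrees C in growth media; readout CellTiter-Glo luminescence. Potency and efficacy were taken from the concentration-response curves.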

[3] = qHTS of pediatric cancer cell lines to identify multiple opportunities for drug repurposing: Primary screen for SJ-GBM2 cells (AID 1347091);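 also: plate controls were DMSO neutral control for no effect and bortezomib for full effect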
Procedure, shortened: as §1

[4] = qHTS of pediatric cancer cell lines to identify multiple opportunities for drug repurposing: Primary screen for A673 cells (AID 1347092); also: nearly all actives have a fitted effect of over 45% in size; also: potency is read from the fitted curve at half-maximal effect; as to activity change, negative = cytotoxic: % is scaled to controls: 0 for no effect and ±100 for the full control effect
Procedure, shortened: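 A673 cells (500-1,000 cells/well) were treated 48 hours at 37 degrees C with compounds at 11-point (0.78 nM to 46 µM) or 8-point (0.59 nM to 46 µM) dilutions. Viability read by CellTiter-Glo luminescence; concentration-response curves fitted.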

[5] = qHTS of pediatric cancer cell lines to identify multiple opportunities for drug repurposing: Primary screen for SK-N-MC cells (AID 1347093); also: potency is read from the fitted curve at half-maximal effect;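 as to activity change, negative = cytotoxic: series mostly up to about 46 µM; plate controls were DMSO neutral control for no effect and bortezomib for full effect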
Procedure, shortened: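 Metabolically active cells were quantified by ATP-dependent luminescence (CellTiter-Glo, 15 min at room temperature) following 48 h treatment. Cells had been plated at 500-1,000 per well and settled for 5 h beforehand.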

[6] = qHTS of pediatric cancer cell lines to identify multiple opportunities for drug repurposing: Primary screen for BT-37 cells (AID 1347094); also: potency is read from the fitted curve at half-maximal effect;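 as to activity change, negative = cytotoxic: series mostly up to about 57 µM; plate controls were DMSO for no effect and bortezomib for full effect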
Procedure, shortened: (§2)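 Plated cells (500-1,000 per well, growth media) were allowed to settle for 5 hours, treated with compound dilutions for 48 hours, then lysed with CellTiter-Glo for 15 min at room temperature before luminescence reading.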

[7] = qHTS of pediatric cancer cell lines to identify multiple opportunities for drug repurposing: Primary screen for NB-EBc1 cells (AID 1347095); also: potency is read from the fitted curve at half-maximal effect;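 as to activity change, negative = cytotoxic: plate controls were DMSO neutral control for no effect and bortezomib for full effect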
Procedure, shortened: as §2

[8] = qHTS of pediatric cancer cell lines to identify multiple opportunities for drug repurposing: Primary screen for U-2 OS cells (AID 1347096); also: nearly all actives have a fitted effect of over 50% in size; also: potency is read from the fitted curve at half-maximal effect;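 as to activity change, negative = cytotoxic: plate controls were DMSO wells for no effect and bortezomib positive control wells for full effect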
Procedure, shortened: (§3)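 Cells (500-1,000/well) in growth media were settled 5 h at 37 degrees C, then given compounds for 48 h. Viability was read as CellTiter-Glo luminescence. Primary runs used MIPE at 11 points (0.78 nM-46 µM) and NPC at 8 points (0.59 nM-46 µM); follow-ups used 11 points.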

[9] = qHTS of pediatric cancer cell lines to identify multiple opportunities for drug repurposing: Primary screen for Saos-2 cells (AID 1347097); also: nearly all actives have a fitted effect of over 40% in size; also: potency is read from the fitted curve at half-maximal effect; as to activity change, negative = cytotoxic: % is scaled to controls: 0 for no effect and ±100 for the full control effect
Procedure, shortened: as §2

[10] = qHTS of pediatric cancer cell lines to identify multiple opportunities for drug repurposing: Primary screen for SK-N-SH cells (AID 1347098);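 also: DMSO served as neutral control and bortezomib at 2.3 µM as positive control; % is scaled to controls: 0 for no effect and ±100 for the full control effect; nearly all actives have a fitted effect of over 65% in size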
Procedure, shortened: (§4)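 Cells (500-1,000/well) rested 5 h, then received compounds for 48 h; metabolically active cells were measured by CellTiter-Glo luminescence. Final concentrations spanned up to 46 µM (MIPE, 11-point) or 0.59 nM-46 µM (NPC, 8-point) in primary screens, 11-point in follow-ups.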

[11] = qHTS of pediatric cancer cell lines to identify multiple opportunities for drug repurposing: Primary screen for NB1643 cells (AID 1347099); also: nearly all actives have a fitted effect of over 50% in size; also: potency is read from the fitted curve at half-maximal effect;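 as to activity change, negative = cytotoxic: plate controls were DMSO neutral control for no effect and bortezomib positive control for full effect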
Procedure, shortened: as §2

[12] = qHTS of pediatric cancer cell lines to identify multiple opportunities for drug repurposing: Primary screen for LAN-5 cells (AID 1347100); also: potency is read from the fitted curve at half-maximal effect;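 as to activity change, negative = cytotoxic: plate controls were DMSO neutral control for no effect and bortezomib positive control for full effect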
Procedure, shortened: as §3

[13] = qHTS of pediatric cancer cell lines to identify multiple opportunities for drug repurposing: Primary screen for BT-12 cells (AID 1347101); also: nearly all actives have a fitted effect of over 25% in size; also: potency is read from the fitted curve at half-maximal effect;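 as to activity change, negative = cytotoxic: plate controls were DMSO for no effect and bortezomib positive control for full effect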
Procedure, shortened: as §4

[14] = qHTS of pediatric cancer cell lines to identify multiple opportunities for drug repurposing: Primary screen for Rh18 cells (AID 1347102); also: nearly all actives have a fitted effect of over 65% in size; also: potency is read from the fitted curve at half-maximal effect; as to activity change, negative = cytotoxic: % is scaled to controls: 0 for no effect and ±100 for the full control effect
Procedure, shortened: as §3

[15] = qHTS of pediatric cancer cell lines to identify multiple opportunities for drug repurposing: Primary screen for RD cells (AID 1347104); also: nearly all actives have a fitted effect of over 55% in size; also: potency is read from the fitted curve at half-maximal effect;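 as to activity change, negative = cytotoxic: plate controls were DMSO for no effect and bortezomib for full effect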
Procedure, shortened: as §2

[16] = qHTS of pediatric cancer cell lines to identify multiple opportunities for drug repurposing: Primary screen for OHS-50 cells (AID 1347103); also: nearly all actives have a fitted effect of over 40% in size; also: potency is read from the fitted curve at half-maximal effect;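 as to activity change, negative = cytotoxic: plate controls were DMSO neutral control for no effect and bortezomib positive control for full effect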
Procedure, shortened: as §4

CN1CCC[C@@H]1c1cccnc1
inactive: Potency [1] | Potency [2] | Potency [3] | Potency [4] | Potency [5] | Potency [6] | Potency [7] | Potency [8] | Potency [9] | Potency [10] | Potency [11] | Potency [12] | Potency [13] | Potency [14] | Potency [15]

CCCCN1CCCC1C(=O)Nc1c(C)cc(C)cc1C (stereo not given)
inactive: Potency [1] | Potency [2] | Potency [3] | Potency [4] | Potency [5] | Potency [6] | Potency [7] | Potency [8] | Potency [10] | Potency [11] | Potency [12] | Potency [13] | Potency [15]

OC(CCN1CCCCC1)(c1ccccc1)c1ccccc1
inactive: Potency [1] | Potency [2] | Potency [3] | Potency [4] | Potency [5] | Potency [6] | Potency [7] | Potency [9] | Potency [10] | Potency [11] | Potency [12] | Potency [13] | Potency [14] | Potency [15]

CCN1CCN(c2cc3c(cc2F)c(=O)c(C(=O)O)cn3C2CC2)CC1
inactive: Potency [1] | Potency [2] | Potency [3] | Potency [4] | Potency [5] | Potency [6] | Potency [7] | Potency [9] | Potency [10] | Potency [11] | Potency [12] | Potency [13] | Potency [14] | Potency [15]

COc1cc(-c2ccc(=O)[nH]n2)ccc1OC(F)F
inactive: Potency [1] | Potency [2] | Potency [3] | Potency [4] | Potency [5] | Potency [6] | Potency [7] | Potency [8] | Potency [11] | Potency [12] | Potency [13] | Potency [14] | Potency [16] | Potency [15]

CN(C)C(=S)SC(=S)N(C)C
active: Potency [1] 3.74 µM | Potency [2] 0.841 µM | Potency [4] 0.668 µM | Potency [5] 0.001 µM | Potency [6] 24.6 µM | Potency [7] 10.6 µM | Potency [8] 1.68 µM | Potency [9] 1.06 µM | Potency [11] 2.99 µM | Potency [12] 1.33 µM | Potency [13] 1.23 µM | Potency [14] 1.88 µM | Potency [16] 8.71 µM | Potency [15] 0.944 µM
inactive: Potency [3]

COC(=O)CCc1ccc(OCC(O)CNC(C)C)cc1 (stereo not given)
inactive: Potency [1] | Potency [2] | Potency [3] | Potency [4] | Potency [5] | Potency [6] | Potency [7] | Potency [8] | Potency [9] | Potency [10] | Potency [11] | Potency [12] | Potency [13] | Potency [14] | Potency [15]

C[C@H](CCC(=O)O)[C@H]1CC[C@H]2[C@@H]3C(=O)C[C@@H]4CC(=O)CC[C@]4(C)[C@H]3CC(=O)[C@]12C
inactive: Potency [1] | Potency [2] | Potency [3] | Potency [4] | Potency [5] | Potency [6] | Potency [7] | Potency [8] | Potency [9] | Potency [10] | Potency [11] | Potency [12] | Potency [13] | Potency [14] | Potency [15]

N[C@H](Cc1c[nH]c2ccccc12)C(=O)O
inactive: Potency [1] | Potency [2] | Potency [3] | Potency [4] | Potency [5] | Potency [6] | Potency [8] | Potency [10] | Potency [11] | Potency [12] | Potency [13] | Potency [14] | Potency [15]

CC1(C)OC[C@@H](COC(=O)CCc2ccc(OC[C@@H](O)CNCCNC(=O)N3CCOCC3)cc2)O1
inactive: Potency [1] | Potency [2] | Potency [3] | Potency [4] | Potency [6] | Potency [7] | Potency [8] | Potency [9] | Potency [11] | Potency [12] | Potency [13] | Potency [14] | Potency [16] | Potency [15]

C[C@]12CCC(=O)C=C1[C@@H]1C[C@@H]1[C@H]1[C@@H]3[C@@H]4C[C@@H]4[C@@]4(CCC(=O)O4)[C@@]3(C)CC[C@@H]12
active: Potency [16] 24.6 µM
inactive: Potency [1] | Potency [2] | Potency [3] | Potency [4] | Potency [6] | Potency [7] | Potency [8] | Potency [9] | Potency [10] | Potency [11] | Potency [12] | Potency [15]

O=S1(=O)c2cccc3cccc(c23)N1CCCN1CCN(c2ccc(F)cc2)CC1
inactive: Potency [1] | Potency [2] | Potency [3] | Potency [4] | Potency [6] | Potency [7] | Potency [8] | Potency [9] | Potency [11] | Potency [13] | Potency [14] | Potency [15]

CCn1cc(C(=O)O)c(=O)c2cnc(N3CCCC3)nc21
inactive: activity change, negative = cytotoxic [1] 4.83% [at 9.17 µM] | activity change, negative = cytotoxic [2] -3.72% [at 9.22 µM] | activity change, negative = cytotoxic [3] -2.71% [at 9.22 µM] | activity change, negative = cytotoxic [4] -17.7% [at 9.22 µM] | activity change, negative = cytotoxic [5] -9.99% [at 9.22 µM] | activity change, negative = cytotoxic [6] 0.276% [at 11.5 µM] | activity change, negative = cytotoxic [8] 4.46% [at 9.22 µM] | activity change, negative = cytotoxic [9] 0.0364% [at 9.22 µM] | activity change, negative = cytotoxic [11] 1.66% [at 9.22 µM] | activity change, negative = cytotoxic [12] -2.09% [at 9.22 µM] | activity change, negative = cytotoxic [13] 1.9% [at 11.5 µM] | activity change, negative = cytotoxic [15] -0.58% [at 9.22 µM]

COc1cc(C(=S)N2CCOCC2)cc(OC)c1OC
inactive: Potency [1] | Potency [2] | Potency [3] | Potency [4] | Potency [6] | Potency [7] | Potency [8] | Potency [9] | Potency [11] | Potency [12] | Potency [13] | Potency [14] | Potency [16] | Potency [15]

CCCOC(C(=O)OC1CCN(C)CC1)(c1ccccc1)c1ccccc1
inactive: Potency [1] | Potency [2] | Potency [3] | Potency [4] | Potency [5] | Potency [11] | Potency [12] | Potency [13]

CN=C(NC#N)NCCSCc1csc(N=C(N)N)n1
inactive: Potency [1] | Potency [2] | Potency [3] | Potency [4] | Potency [5] | Potency [6] | Potency [8] | Potency [9] | Potency [11] | Potency [12] | Potency [13] | Potency [14] | Potency [16] | Potency [15]
